Assay outcomes from PubChem BioAssay.
DUSP3 inh – DUSP3 (human) phosphatase inhibition; recombinant VHR phosphatase, pNPP absorbance; AID 1654; inhibition, % at 13.3 µM; hit rate 0.52% among 290,000; in the data active = inhibition above about 50%
Target sequence (P51452 whole entry, looked up): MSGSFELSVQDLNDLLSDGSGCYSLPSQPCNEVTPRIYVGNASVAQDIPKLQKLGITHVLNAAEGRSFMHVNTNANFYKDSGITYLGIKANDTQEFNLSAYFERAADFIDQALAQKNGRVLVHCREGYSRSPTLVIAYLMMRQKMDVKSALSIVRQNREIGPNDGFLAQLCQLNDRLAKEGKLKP
3CLpro inhibitor – SARS-CoV 3CLpro protease inhibition; AID 1706; recombinant SARS-CoV 3CLpro, quenched FRET peptide cleavage; P0C6X7; inhibition, % at 6 µM; hit rate 0.14% among 290,000; in the data active = inhibition above about 12%
BoNT F protease – BoNT F light chain protease inhibition; Multiplex microsphere protease cleavage assay, flow cytometry; inhibition, % at 10 µM; hit rate 0.22% among 360,000; in the data active = inhibition above about 35%, passing the limit was not always enough; inconclusive = no clear call, values can overlap the other calls; note: plate controls were buffer without enzyme for full effect and enzyme alone for no effect
Anthrax LF prot – inhibitors of Bacillus anthracis lethal factor protease; P15917; multiplex microsphere protease cleavage assay, LF; hit rate 0.12% among 360,000; inhibition, % at 10 µM; note: plate controls were buffer without enzyme for full effect and enzyme alone for no effect
BoNT A protease – blocks Botulinum neurotoxin A light chain protease; multiplex microsphere protease substrate cleavage, flow cytometry; inhibition, % at 10 µM; hit rate 0.17% among 360,000; note: plate controls were buffer without enzyme for full effect and enzyme alone for no effect
Bead autofluor – compound fluorescence in toxin protease inhibitor counterscreen. AID 624483. compound autofluorescence counterscreen, microsphere flow cytometry; hits give high values. hit rate 3.1% among 360,000. fluorescence intensity (concentration not given with the values); in the data active = fluorescence intensity above about 16000; inconclusive = no clear call, values can overlap the other calls
Numbers without * were called inactive; ? = inconclusive; · = no result shown. Only some compounds are listed: those with a hit (about 3.9% of all), similar ones and a draw of the others. Cut-off read from the data, not from the text of the source, unless noted: active = inhibition above about 30%; inconclusive = no clear call, values can overlap the other calls; inactive = below that.

SMILES	DUSP3 inh	3CLpro inhibitor	BoNT F protease	Anthrax LF prot	BoNT A protease	Bead autofluor
CCN(c1ccc(OC)cc1)S(=O)(=O)c1ccc2c(c1)CCN2C(=O)CCC(=O)O	13	2	-5	-2	-3	16864*
Cc1[nH]n(-c2ccccc2)c(=O)c1N=Nc1c(Cl)cccc1Cl	59*	2	?	0	?	3516
O=C(Nc1ccc(Cl)cc1)c1ccc(-n2cncn2)c([N+](=O)[O-])c1	11	2	-9	-2	-5	24392*
CS(=O)(=O)N(CC(=O)NCCSC1CCCCC1)c1ccc2c(c1)OCO2	0	3	3	1	0	2114
O=C(c1ccccc1)N1CCN(Cc2ccccc2C(F)(F)F)CC1	16	1	-4	-3	-1	4178
CCOC(=O)c1c(NC(=O)CSc2nnc(Cc3ccccc3)o2)sc(C(C)=O)c1C	13	-3	-11	-3	?	18103*
COc1nc(C#N)c(N2CCOCC2)o1	5	-9	-3	-2	-2	23391*
O=C(NCCc1ccccc1F)C1CCCN1S(=O)(=O)c1ccc2ccccc2c1 (stereo not drawn)	4	5	-3	-4	0	20558*
Cc1ccc(NC(=S)NNC(=O)c2c(Cl)c(C)nn2C)cc1	-2	0	-5	-9	-2	9508
O=C(NC1CCCCC1)N(CCN1CCOCC1)Cc1cc2cc3c(cc2[nH]c1=O)OCCO3	38	-9	-1	0	1	19967*
O=C(O)COCc1nc2ccccc2[nH]1	28	0	-1	2	-3	25242*
Cn1c(CN2CCCCC2)nc2cc(NC(=O)c3ccc(F)cc3)ccc21	28	-3	-2	-7	0	10523
O=C(Nc1ccccc1)N1CCSc2cc(Cl)ccc21	-6	2	-3	-1	-2	20918*
O=C(NN1C(=O)/C(=C/c2cccs2)SC1=S)c1ccccc1	34	1	41*	22	10	8439
COc1cc(C(=O)CSc2nnc(-c3ccc(O)cc3)n2CC2CCCO2)ccc1NC(C)=O (stereo not drawn)	37	-2	-10	0	-1	12819
O=C(c1ccccc1)N1CCn2c(nc3ccccc32)C1	-2	5	4	1	?	19484*
CCOc1cc(N2CCOCC2)c(OCC)cc1NC(=O)COC(=O)c1cc(C)cc(C)c1	28	1	-7	-1	-1	1936
O=C(O)C1C2CCCCC2=C2CCCCC2C1C(=O)Nc1nccs1 (stereo not drawn)	·	·	-8	-4	0	2889
O=C1/C(=C\c2ccc(O)c(O)c2)SC(=S)N1Cc1ccccc1	2	11	-87	-10	7	4080
CC(=O)Nc1ccc(S(=O)(=O)NNC(=O)c2cccc(Cl)c2)cc1	15	-3	0	2	0	2009
CCOc1ccc(NC(=O)CN(C)C(=O)c2c(C)nn(-c3ccc(F)cc3)c2Cl)cc1OCC	·	·	5	3	1	6158
CC(=NNC(=S)N1CC2CCC(CC2)C1)c1ccccn1	·	·	60*	52*	29	2877
Cc1ccc(N2C(=O)c3ccccc3C2=O)cc1	12	3	3	-1	0	4243
CCCN(CCO)Cc1cccc(Cl)c1	13	-4	-2	2	-1	16966*
COc1ccc(CN(C)C(=O)Cn2cc(C)c(=O)[nH]c2=O)cc1OC	·	·	2	-2	0	3648
SMILES	DUSP3 inh	3CLpro inhibitor	BoNT F protease	Anthrax LF prot	BoNT A protease	Bead autofluor
Oc1ccc(CN2CCc3ccccc3C2)c2cccnc12	5	-5	-12	-3	-2	16689*
COc1ccc(C2OC(=O)CC2C(=O)NC2CCCC(C)C2C)cc1OC (stereo not drawn)	13	3	6	6	0	9223
CCCCNC(=O)C[C@@H]1C[C@@]2(C(=O)OC)CCCCC=C2N(Cc2ccc(Cl)cc2Cl)C1=O	·	·	-9	-13	0	4359
Cc1ccc2nc(SC(C)C(=O)Nc3cccc([N+](=O)[O-])c3)[nH]c2c1 (stereo not drawn)	24	4	-11	-9	-2	7403
CN1CCN(C(=O)/C=C/c2c(F)cccc2Cl)CC1	23	1	-9	-2	-1	6322
CC1OC(CCc2cccc(Cl)c2)Cc2[nH][nH]c(=O)c21 (stereo not drawn)	·	·	-9	7	0	6067
